Measured values: the supplement of paper PMC10849652
Of roughly 8,800 targets only a part is listed; those with a hit were picked by preference. About 0.5% of all pairs of compound and target were hits.

What was measured:
Assay in all cases: log2 fold change, soluble protein after heating vs DMSO (PISA); higher = thermal stabilisation; K562 lysate, 10 uM; active = over 0.2 and 3.5 SD of the protein, either way, in both replicates (recomputed)
[1] = compound: CN1CC[C@H](c2c(O)cc(O)c3c(=O)cc(-c4ccccc4Cl)oc23)[C@H](O)C1 [alvocidib]
Outline: (§1)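 Log-two fold change in thermal stability relative to solvent controls is reported from duplicates. For each sample, crude K562 extract from dounce-homogenised pellets in PBS pH 7.4 with 1 mM MgCl2, at 1 mg/mL protein, was treated with 10 μM compound for 30 min. Aliquots heated for 3 min across 48°C-58°C were pooled, brought to 0.5% NP-40 at 4°C and cleared at 21,000xg for 90 min. The supernatant was quantified by TMTpro 16plex LC-MS/MS with channel sums equalised.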

[2] = compound: CN1CCc2c(c3ccccc3n2Cc2ccc(C(=O)NO)cc2)C1 [Tubastatin A]
Outline: as §1

[3] = compound: CNC(=O)C1=CC=CC=C1NC2=NC(=NC=C2Cl)NC3=C(C=C(C=C3)N4CCOCC4)OC
Outline: as §1

[4] = compound: CNC(=O)c1ccc(Nc2ncc(C(F)(F)F)c(NCc3nccnc3N(C)S(C)(=O)=O)n2)cc1 [defactinib]
Outline: as §1

[5] = compound: CNc1nc(-c2ccc3c(N)n[nH]c3c2)cc(N2C[C@@H](C(=O)NC3CCCCC3)CC[C@H]2C)n1
Outline: as §1

[6] = compound: COC(=O)N[C@@H](C)CNc1nccc(-c2cn(C(C)C)nc2-c2cc(Cl)cc(NS(C)(=O)=O)c2F)n1 [encorafenib]
Outline: as §1

[7] = compound: COC(=O)[C@H](CCSC)NC(=O)C1=C(C=C(C=C1)NC[C@H](CS)N)C2=CC=CC=C2
Outline: as §1

[8] = compound: COc1cc(Nc2ncc3c(n2)-c2ccc(Cl)cc2C(c2c(F)cccc2OC)=NC3)ccc1C(=O)O [alisertib]
Outline: as §1

[9] = compound: COc1cc2nc(-c3cc(F)ccc3O)nc(N[C@@H]3CNC[C@H]3C(C)(C)O)c2cc1OC
Outline: as §1

[10] = compound: COc1cc2ncnc(Nc3ccc(F)c(Cl)c3)c2cc1OCCCN1CCOCC1 [gefitinib]
Outline: as §1

Measured: log2 fold change

TSPAN13 (UniProt O95857)
inactive: [1] -0.26 | [2] 0.046 | [3] -0.042 | [4] 0.017 | [5] 0.299 | [6] -0.007 | [7] 0.049 | [8] 0.003 | [9] 0.043 | [10] -0.003

TSPAN3 (UniProt O60637)
UniProt O60637, sequence (O60637 whole entry, looked up): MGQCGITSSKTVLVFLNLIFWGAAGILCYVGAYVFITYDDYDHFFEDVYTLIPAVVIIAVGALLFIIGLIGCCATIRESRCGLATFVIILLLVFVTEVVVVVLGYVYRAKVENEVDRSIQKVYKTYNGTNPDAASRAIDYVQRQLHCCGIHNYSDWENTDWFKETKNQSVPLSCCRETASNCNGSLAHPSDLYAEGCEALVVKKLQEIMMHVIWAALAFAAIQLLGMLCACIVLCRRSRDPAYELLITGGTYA
inactive: [1] 0.193 | [2] -0.081 | [3] 0.027 | [4] 0.096 | [5] 0.091 | [6] -0.015 | [7] 0.026 | [8] -0.231 | [9] 0.042 | [10] 0.049

TRMT10A (UniProt Q8TBZ6)
inactive: [1] 0.003 | [2] -0.008 | [3] 0.095 | [4] -0.01 | [5] 0.09 | [6] -0.031 | [7] -0.012 | [8] 0.015 | [9] -0.021 | [10] -0.004

TPM1 (UniProt H7BYY1)
inactive: [1] 0.027 | [2] 0.092 | [3] 0.007 | [4] 0 | [5] 0.022 | [6] 0.056 | [7] -0.023 | [8] -0.048 | [9] -0.04 | [10] 0.076

TTC5 (UniProt Q8N0Z6)
inactive: [1] -0.006 | [2] -0.092 | [3] -0.017 | [4] -0.017 | [5] -0.02 | [6] -0.021 | [7] 0.057 | [8] -0.036 | [9] -0.01 | [10] 0.091

TPST2 (UniProt O60704)
inactive: [1] -0.107 | [2] 0.059 | [3] 0.041 | [4] -0.038 | [5] -0.02 | [6] 0.03 | [7] -0.049 | [8] 0.478 | [9] 0.025 | [10] 0.072

TGFBRAP1 (UniProt Q8WUH2)
UniProt Q8WUH2, sequence (Q8WUH2 whole entry, looked up): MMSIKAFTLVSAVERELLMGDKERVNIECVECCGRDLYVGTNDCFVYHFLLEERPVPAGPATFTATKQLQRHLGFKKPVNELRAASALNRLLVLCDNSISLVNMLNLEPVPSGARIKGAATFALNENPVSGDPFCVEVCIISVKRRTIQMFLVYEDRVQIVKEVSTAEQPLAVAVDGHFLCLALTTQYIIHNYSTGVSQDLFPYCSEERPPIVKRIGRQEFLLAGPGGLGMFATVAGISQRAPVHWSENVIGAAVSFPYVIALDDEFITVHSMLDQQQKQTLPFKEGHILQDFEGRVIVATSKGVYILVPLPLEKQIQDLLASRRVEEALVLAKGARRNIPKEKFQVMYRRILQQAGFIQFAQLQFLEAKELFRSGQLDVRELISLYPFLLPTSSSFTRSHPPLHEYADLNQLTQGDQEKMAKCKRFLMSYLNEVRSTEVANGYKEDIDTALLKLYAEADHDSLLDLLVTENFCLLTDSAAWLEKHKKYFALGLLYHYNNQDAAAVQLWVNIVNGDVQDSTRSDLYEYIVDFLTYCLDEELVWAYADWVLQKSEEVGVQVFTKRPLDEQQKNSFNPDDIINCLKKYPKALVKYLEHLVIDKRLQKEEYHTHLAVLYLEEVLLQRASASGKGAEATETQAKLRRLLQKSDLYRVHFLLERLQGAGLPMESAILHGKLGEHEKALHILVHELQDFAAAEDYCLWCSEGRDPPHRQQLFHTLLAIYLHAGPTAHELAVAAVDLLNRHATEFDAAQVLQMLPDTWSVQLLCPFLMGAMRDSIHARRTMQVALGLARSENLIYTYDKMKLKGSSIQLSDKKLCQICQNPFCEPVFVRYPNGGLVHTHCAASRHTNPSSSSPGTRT
inactive: [1] -0.026 | [2] -0.153 | [3] 0 | [4] 0.005 | [5] -0.012 | [6] -0.015 | [7] -0.174 | [8] 0.011 | [9] -0.025 | [10] -0.025

TRA2A (UniProt Q13595)
inactive: [1] -0.007 | [2] -0.079 | [3] -0.033 | [4] 0.171 | [5] 0.031 | [6] -0.017 | [7] 0.068 | [8] -0.188 | [9] 0.017 | [10] 0.118

TBC1D23 (UniProt Q9NUY8)
inactive: [1] 0 | [2] -0.076 | [3] 0.025 | [4] -0.006 | [5] 0.05 | [6] -0.009 | [7] -0.019 | [8] -0.014 | [9] 0.002 | [10] -0.006

TTC4 (UniProt O95801)
inactive: [1] -0.012 | [2] -0.183 | [3] 0.078 | [4] 0.004 | [5] 0.003 | [6] 0.021 | [7] -0.005 | [8] 0.008 | [9] -0.017 | [10] -0.003

TLE3 isoform 4 (UniProt Q04726)
UniProt Q04726, sequence (Q04726 whole entry, looked up): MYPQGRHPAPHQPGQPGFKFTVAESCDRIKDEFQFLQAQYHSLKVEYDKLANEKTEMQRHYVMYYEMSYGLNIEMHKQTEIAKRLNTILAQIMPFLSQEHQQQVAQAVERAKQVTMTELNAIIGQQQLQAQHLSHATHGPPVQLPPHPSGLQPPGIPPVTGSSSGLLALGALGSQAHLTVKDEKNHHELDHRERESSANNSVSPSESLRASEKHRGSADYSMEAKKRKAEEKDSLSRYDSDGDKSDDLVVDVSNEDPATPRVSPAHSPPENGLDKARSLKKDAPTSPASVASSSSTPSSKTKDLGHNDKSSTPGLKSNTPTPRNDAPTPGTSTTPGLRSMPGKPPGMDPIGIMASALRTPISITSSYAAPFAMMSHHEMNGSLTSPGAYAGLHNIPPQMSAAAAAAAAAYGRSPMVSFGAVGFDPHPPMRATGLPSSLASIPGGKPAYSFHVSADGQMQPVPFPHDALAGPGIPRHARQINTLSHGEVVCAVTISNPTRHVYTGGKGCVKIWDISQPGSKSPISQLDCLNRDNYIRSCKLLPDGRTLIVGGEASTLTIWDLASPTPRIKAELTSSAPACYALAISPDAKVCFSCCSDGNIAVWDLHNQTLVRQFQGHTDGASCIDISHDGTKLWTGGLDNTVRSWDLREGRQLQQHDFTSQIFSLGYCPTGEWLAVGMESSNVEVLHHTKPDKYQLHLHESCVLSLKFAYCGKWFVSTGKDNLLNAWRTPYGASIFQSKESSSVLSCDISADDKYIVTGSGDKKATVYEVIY
inactive: [1] 0.023 | [2] 0.002 | [3] -0.013 | [4] 0.004 | [5] 0.024 | [6] 0.014 | [7] -0.019 | [8] -0.016 | [9] 0.002 | [10] -0.037

TRMT12 (UniProt Q53H54)
UniProt Q53H54, sequence (Q53H54 whole entry, looked up): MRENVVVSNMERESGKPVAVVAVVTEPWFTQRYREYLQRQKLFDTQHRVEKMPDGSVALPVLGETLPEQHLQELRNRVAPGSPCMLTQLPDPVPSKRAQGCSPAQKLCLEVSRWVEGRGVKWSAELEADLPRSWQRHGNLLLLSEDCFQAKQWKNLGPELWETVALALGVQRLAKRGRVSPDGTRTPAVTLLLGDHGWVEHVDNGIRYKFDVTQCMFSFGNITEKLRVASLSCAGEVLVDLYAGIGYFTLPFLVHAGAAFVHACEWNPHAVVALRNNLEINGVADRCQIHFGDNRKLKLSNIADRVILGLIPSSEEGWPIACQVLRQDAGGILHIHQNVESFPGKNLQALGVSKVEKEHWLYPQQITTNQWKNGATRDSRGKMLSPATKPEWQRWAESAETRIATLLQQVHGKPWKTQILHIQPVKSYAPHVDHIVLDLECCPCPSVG
inactive: [1] -0.022 | [2] -0.106 | [3] -0.113 | [4] -0.058 | [5] 0.007 | [6] 0.041 | [7] 0.088 | [8] -0.031 | [9] 0.018 | [10] 0.123

TP53RK (UniProt Q96S44)
inactive: [1] -0.012 | [2] 0.054 | [3] -0.037 | [4] 0.019 | [5] -0.026 | [6] 0.028 | [7] 0.025 | [8] 0.001 | [9] 0.002 | [10] -0.042

TRADD (UniProt Q15628)
UniProt Q15628, sequence (Q15628 whole entry, looked up): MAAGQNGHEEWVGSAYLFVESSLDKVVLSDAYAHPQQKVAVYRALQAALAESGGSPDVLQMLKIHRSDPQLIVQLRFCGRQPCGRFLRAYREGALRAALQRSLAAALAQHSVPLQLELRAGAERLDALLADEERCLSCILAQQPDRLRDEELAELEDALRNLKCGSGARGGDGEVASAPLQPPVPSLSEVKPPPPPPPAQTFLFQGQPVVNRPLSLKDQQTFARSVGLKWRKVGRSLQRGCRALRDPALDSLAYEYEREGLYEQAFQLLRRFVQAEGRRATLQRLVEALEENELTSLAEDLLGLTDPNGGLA
inactive: [1] -0.029 | [2] -0.066 | [3] 0.021 | [4] -0.092 | [5] 0.021 | [6] -0.012 | [7] -0.241 | [8] 0.009 | [9] 0.004 | [10] -0.03

TOX4 (UniProt O94842)
inactive: [1] -0.16 | [2] -0.006 | [3] 0.027 | [4] 0.025 | [5] -0.022 | [6] -0.011 | [7] -0.082 | [8] 0.028 | [9] -0.013 | [10] -0.016

TRNAU1AP (UniProt Q9NX07)
UniProt Q9NX07, sequence (Q9NX07 whole entry, looked up): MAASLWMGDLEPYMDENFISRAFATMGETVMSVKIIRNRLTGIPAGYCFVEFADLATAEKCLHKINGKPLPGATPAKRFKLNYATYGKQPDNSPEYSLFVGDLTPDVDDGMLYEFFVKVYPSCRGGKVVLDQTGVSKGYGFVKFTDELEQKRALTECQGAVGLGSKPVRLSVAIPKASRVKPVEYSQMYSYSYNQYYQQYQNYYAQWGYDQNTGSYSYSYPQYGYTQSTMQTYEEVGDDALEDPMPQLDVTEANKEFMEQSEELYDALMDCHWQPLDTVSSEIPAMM
inactive: [1] -0.059 | [2] -0.08 | [3] 0.015 | [4] -0.192 | [5] -0.039 | [6] 0.045 | [7] 0.034 | [8] 0.098 | [9] -0.007 | [10] -0.019

TBC1D8B (UniProt Q0IIM8)
UniProt Q0IIM8, sequence (Q0IIM8 whole entry, looked up): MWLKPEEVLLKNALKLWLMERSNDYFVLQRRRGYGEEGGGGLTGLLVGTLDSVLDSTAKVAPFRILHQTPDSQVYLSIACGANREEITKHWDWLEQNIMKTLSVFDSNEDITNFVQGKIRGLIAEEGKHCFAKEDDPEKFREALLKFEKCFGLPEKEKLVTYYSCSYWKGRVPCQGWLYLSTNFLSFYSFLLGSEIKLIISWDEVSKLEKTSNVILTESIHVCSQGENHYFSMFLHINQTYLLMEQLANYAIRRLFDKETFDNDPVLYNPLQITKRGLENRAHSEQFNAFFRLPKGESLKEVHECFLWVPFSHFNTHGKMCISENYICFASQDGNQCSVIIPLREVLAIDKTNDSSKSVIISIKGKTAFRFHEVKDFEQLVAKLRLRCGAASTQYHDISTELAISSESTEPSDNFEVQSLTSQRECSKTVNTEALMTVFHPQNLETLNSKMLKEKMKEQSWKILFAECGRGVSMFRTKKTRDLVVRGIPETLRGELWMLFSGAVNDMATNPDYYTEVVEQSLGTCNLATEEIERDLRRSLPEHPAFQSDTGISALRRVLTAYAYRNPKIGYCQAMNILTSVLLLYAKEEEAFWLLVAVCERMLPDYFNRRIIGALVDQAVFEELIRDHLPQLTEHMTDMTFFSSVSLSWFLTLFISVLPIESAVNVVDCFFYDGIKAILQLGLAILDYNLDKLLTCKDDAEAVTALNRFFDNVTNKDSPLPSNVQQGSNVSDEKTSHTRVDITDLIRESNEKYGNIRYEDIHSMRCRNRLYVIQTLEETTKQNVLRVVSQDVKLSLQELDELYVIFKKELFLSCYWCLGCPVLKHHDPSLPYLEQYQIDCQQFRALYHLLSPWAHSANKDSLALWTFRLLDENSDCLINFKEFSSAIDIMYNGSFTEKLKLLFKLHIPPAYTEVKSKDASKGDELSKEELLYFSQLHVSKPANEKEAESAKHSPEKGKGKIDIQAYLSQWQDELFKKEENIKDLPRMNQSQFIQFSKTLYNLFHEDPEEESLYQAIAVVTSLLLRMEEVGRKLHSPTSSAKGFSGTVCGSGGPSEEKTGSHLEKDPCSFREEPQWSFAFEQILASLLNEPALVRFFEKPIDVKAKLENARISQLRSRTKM
inactive: [1] -0.134 | [2] 0.051 | [3] -0.017 | [4] -0.057 | [5] 0.078 | [6] -0.032 | [7] 0.033 | [8] 0.11 | [9] 0.026 | [10] 0.008

TCAF2 (UniProt A6NFQ2)
inactive: [1] -0.016 | [2] -0.183 | [3] -0.026 | [4] 0.067 | [5] -0.026 | [6] 0.006 | [7] 0.044 | [8] 0.03 | [9] -0.067 | [10] -0.042

UBIAD1 (UniProt Q9Y5Z9)
inactive: [1] -0.016 | [2] 0.025 | [3] 0.008 | [4] 0.031 | [5] 0.157 | [6] 0.067 | [7] -0.102 | [8] 0.112 | [9] -0.061 | [10] -0.048

TUBB2A (UniProt Q13885)
UniProt Q13885, sequence (Q13885 whole entry, looked up): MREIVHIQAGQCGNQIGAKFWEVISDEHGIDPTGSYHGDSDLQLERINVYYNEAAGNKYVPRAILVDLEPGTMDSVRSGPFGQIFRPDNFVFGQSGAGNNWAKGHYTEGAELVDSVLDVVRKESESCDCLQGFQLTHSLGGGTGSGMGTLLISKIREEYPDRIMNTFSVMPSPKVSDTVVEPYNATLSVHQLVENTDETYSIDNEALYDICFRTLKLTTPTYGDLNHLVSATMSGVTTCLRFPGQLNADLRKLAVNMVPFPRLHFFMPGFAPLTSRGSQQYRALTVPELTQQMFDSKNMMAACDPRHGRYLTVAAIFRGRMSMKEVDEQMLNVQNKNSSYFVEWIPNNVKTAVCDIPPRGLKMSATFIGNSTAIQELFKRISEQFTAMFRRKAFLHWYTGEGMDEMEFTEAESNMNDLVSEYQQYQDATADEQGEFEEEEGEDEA
inactive: [1] -0.007 | [2] -0.062 | [3] -0.021 | [4] 0.006 | [5] -0.008 | [6] 0.01 | [7] 0.071 | [8] -0.005 | [9] -0.001 | [10] -0.006

UBR5 (UniProt O95071)
inactive: [1] -0.011 | [2] -0.084 | [3] 0.002 | [4] 0.016 | [5] 0 | [6] 0.025 | [7] -0.044 | [8] -0.028 | [9] -0.005 | [10] 0.014

TUBGCP4 (UniProt Q9UGJ1)
inactive: [1] 0 | [2] -0.081 | [3] 0.007 | [4] -0.023 | [5] -0.025 | [6] -0.049 | [7] 0.047 | [8] -0.007 | [9] -0.018 | [10] -0.043

TTF2 (UniProt Q9UNY4)
inactive: [1] -0.018 | [2] -0.055 | [3] 0.05 | [4] 0.069 | [5] 0.005 | [6] -0.018 | [7] -0.01 | [8] 0.005 | [9] 0.056 | [10] 0.002

TJP1 isoform 2 (UniProt Q07157)
inactive: [1] -0.011 | [2] 0.047 | [3] -0.02 | [4] -0.018 | [5] 0.043 | [6] -0.013 | [7] 0.011 | [8] -0.007 | [9] 0.007 | [10] -0.017

TUBA1C (UniProt Q9BQE3)
inactive: [1] 0 | [2] -0.001 | [3] 0.011 | [4] 0.009 | [5] 0.06 | [6] -0.002 | [7] 0.023 | [8] -0.012 | [9] 0.001 | [10] -0.042

TERF2IP (UniProt Q9NYB0)
inactive: [1] 0.087 | [2] 0.014 | [3] 0.009 | [4] -0.008 | [5] 0.019 | [6] 0 | [7] -0.038 | [8] -0.015 | [9] 0.011 | [10] -0.003

TPM4 (UniProt P67936)
inactive: [1] -0.016 | [2] 0.074 | [3] -0.021 | [4] 0.019 | [5] 0.022 | [6] 0.028 | [7] -0.028 | [8] -0.105 | [9] 0.012 | [10] 0.033

TPP2 (UniProt Q5VZU9)
inactive: [1] -0.099 | [2] -0.121 | [3] 0.092 | [4] 0.062 | [5] 0.068 | [6] -0.076 | [7] 0.058 | [8] 0.006 | [9] 0.076 | [10] 0.011

TECR (UniProt Q9NZ01)
UniProt Q9NZ01, sequence (Q9NZ01 whole entry, looked up): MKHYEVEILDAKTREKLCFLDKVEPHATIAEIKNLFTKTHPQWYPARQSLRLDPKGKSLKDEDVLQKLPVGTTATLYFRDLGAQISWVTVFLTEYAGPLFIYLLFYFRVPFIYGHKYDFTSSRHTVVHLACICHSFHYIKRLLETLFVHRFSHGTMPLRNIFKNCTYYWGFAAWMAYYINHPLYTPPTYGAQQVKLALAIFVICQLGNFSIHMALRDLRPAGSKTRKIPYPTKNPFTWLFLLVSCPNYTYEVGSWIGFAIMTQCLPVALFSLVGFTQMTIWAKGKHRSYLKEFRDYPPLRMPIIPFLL
inactive: [1] 0.05 | [2] -0.015 | [3] -0.046 | [4] 0.052 | [5] -0.008 | [6] 0.068 | [7] -0.104 | [8] 0.053 | [9] 0.048 | [10] -0.008

UBAP2 (UniProt Q5T6F2)
inactive: [1] -0.081 | [2] 0.026 | [3] -0.026 | [4] -0.003 | [5] 0.005 | [6] 0.033 | [7] -0.021 | [8] 0.005 | [9] 0.011 | [10] 0.014
